Experimental data: PubChem BioAssay (NCATS)
Values joined by “and” are separate entries in the source; they are usually repeats but may differ in a detail not shown here. Identical values can stand only once. Results filed as inconclusive are left out. A call without a number means that no potency is given here. More than one record can exist for a structure, and the calls need not agree. Active and inactive are the calls of the source. Calls follow the shape of the dose curve; as a rule, active = well fitted inhibition curve with a large enough effect; inconclusive = small, poorly fitted or top-dose-only effect; inactive = no such curve, though single readings can be large or run the other way.

Target: M-phase phosphoprotein 8 (Homo sapiens) (UniProt Q99549)
Sequence (Q99549 whole entry, looked up): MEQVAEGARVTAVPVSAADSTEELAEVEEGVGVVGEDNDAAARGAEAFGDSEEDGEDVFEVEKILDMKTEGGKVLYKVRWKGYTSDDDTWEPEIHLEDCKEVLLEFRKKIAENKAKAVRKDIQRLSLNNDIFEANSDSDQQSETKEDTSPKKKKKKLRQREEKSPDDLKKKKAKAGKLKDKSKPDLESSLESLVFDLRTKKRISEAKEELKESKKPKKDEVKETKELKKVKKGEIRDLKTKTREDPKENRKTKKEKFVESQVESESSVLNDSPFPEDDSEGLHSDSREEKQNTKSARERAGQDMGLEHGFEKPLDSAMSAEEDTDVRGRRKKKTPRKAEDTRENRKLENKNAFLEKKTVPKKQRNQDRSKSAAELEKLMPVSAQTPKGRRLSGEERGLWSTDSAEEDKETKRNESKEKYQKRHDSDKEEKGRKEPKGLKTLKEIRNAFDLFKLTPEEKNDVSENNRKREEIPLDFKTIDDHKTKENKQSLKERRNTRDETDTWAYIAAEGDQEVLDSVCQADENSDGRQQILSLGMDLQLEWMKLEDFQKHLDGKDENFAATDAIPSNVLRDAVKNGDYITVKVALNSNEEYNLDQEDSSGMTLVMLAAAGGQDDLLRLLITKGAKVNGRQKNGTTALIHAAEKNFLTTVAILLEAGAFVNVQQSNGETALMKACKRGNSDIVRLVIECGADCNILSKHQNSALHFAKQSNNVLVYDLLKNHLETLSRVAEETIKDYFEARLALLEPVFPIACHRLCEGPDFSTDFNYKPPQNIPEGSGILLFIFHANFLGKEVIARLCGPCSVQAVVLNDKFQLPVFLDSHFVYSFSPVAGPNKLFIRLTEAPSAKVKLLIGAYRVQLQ
Assay: qHTS Validation Assay for Inhibitors for MPP8 Chromodomain Interactions with Methylated Histone Tails (AID 488949); also: nearly all actives have a fitted effect of over 55% in size
Details: AlphaScreen MPP8 binding to H3K9me3 peptide; series mostly up to 57.1 µM
Description: As our understanding of epigenetics expands, it is becoming clear that players in this field are potential targets for drug development. This area of epigenetic therapy has established applications for the treatment of cancer and neurological diseases. We have been involved in this field for a number of years and have performed high-throughput screens to identify the first small molecule inhibitors of protein methyltransferases. These methyltransferases target multiple substrates, and thus regulate many arms of an epigenetic pathway. The methylation of different substrates often generates docking sites for effector proteins that harbor binding domains (chromo, tudor, PHD, MBT and ANK repeats). It has been proposed that the binding sites generated for different proteins by these post-translational modifcations mediate downstream effects on chromatin. Consistent with this theory, di- and tri-methylation of histone H3K9 facilitates the binding of heterochromatin protein HP1. The HP1 protein harbors a chromodomain that is responsible for the methyl-dependent interaction between HP1 and lysine 9 of histone H3. HP1 was first described in flies as a heterochromatin associated protein that can regulate gene silencing. It harbors a chromodomain that binds H3K9me3. In addition, it harbors a chromoshadow domain that interacts with a large number of proteins that are involved in heterochromatin formation and gene repression. There are three highly related HP1 isoforms. All three variants are associated with pericentric heterochromatin and it is not clear whether they have specific or redundant functions. MPP8 is also involved in the repression of gene in euchromatic regions (unpublished data) and like HP1 its chromodomain binds H3K9me3. MPP8 harbors an ankyrin repeat region that is likely involved in binding and recruiting interacting proteins with transcriptional repressive function, much like the chromoshadow domain of HP1 does. We hypothesize that by inhibiting specific protein-protein interactions we will be able to develop compounds that block a single arm of an epigenetic pathway. The specificity attained by blocking a single protein-protein interaction will be far greater than that attained by blocking the enzyme that regulates one of many interactions. Low-affinity protein-protein interactions (Kd in the single- to double-digit micromolar range) such as those discussed here have been very difficult to assay by traditional techniques such as fluorescence polarization or fluorescence resonance energy transfer. We have developed a sensitive chemiluminescence-based assay (Quinn, et al. 2009), which serves as the starting point for this project. The following is a validation assay to identify lead compounds that can block methyl-dependent protein-protein interactions (specifically MPP8), which can be used as probes to analyze these methyl-driven interactions and perhaps even developed into targeted epigenetic therapies. Assay Provider: Mark T. Bedford, MD Anderson Screening Center PI: Austin, C.P. Screening Center: NIH Chemical Genomics Center [NCGC]
To each well, 2 uL of MPP8 protein (final 50 nM) and 1 uL biotinylated histone peptide trimethylated at Lys9 [b-H3(1-18)K9me3] (final 50 nM) was added in 1x PBS buffer, pH 7.4, containing 0.01% Tween-20 using a nanoliter dispenser. Formation of a protein-peptide complex proceeded at room temperature for 30 min. A Kalypsys pin-tool was employed to transfer 23 nL of library compound solution in DMSO to each well. Aurintricarboxylic acid (ATA) was used as an intraplate control with a 12-point titration in duplicate. Following a 30 min incubation of the protein-peptide complex with compounds at room temperature, a mixture of 40 ug/mL each streptavidin-coated donor and nickel chelate acceptor AlphaScreen beads (final 10 ug/mL) was added in a 1 uL dispense for a final volume of 4 uL. Plates were incubated protected from the light for 30 min at room temperature. […]
Potency is read from the fitted curve at half-maximal effect.

SMILES	Potency
CN1CCN(CCCN2c3ccccc3Sc3ccc(Cl)cc32)CC1	25.1 µM (active) and 15 µM (active)
COc1ccccc1OCC(O)CN1CCN(CC(=O)Nc2c(C)cccc2C)CC1 (stereo not given)	inactive
NS(=O)(=O)c1cc2c(cc1Cl)NCNS2(=O)=O	inactive
COc1ccc(C2CNC(=O)C2)cc1OC1CCCC1 (stereo not given)	inactive
NCCCCCC(=O)O	inactive
O=C1Cc2cc(CCN3CCN(c4nsc5ccccc45)CC3)c(Cl)cc2N1	inactive
COc1ccc2c(c1)c(CC(=O)O)c(C)n2C(=O)c1ccc(Cl)cc1	inactive
Cn1cnc2c1c(=O)[nH]c(=O)n2C	inactive
CC(C)NCC(O)c1ccc(O)c(O)c1 (stereo not given)	inactive
Nc1nnc(-c2cccc(Cl)c2Cl)c(N)n1	inactive
COc1nc(C)nc(Cl)c1NC1=NCCN1	inactive
CN1CCN2c3ccccc3Cc3ccccc3C2C1 (stereo not given)	inactive
NCCc1cnc[nH]1	inactive
CN(C)c1nc(N(C)C)nc(N(C)C)n1	inactive
CCOC(=O)Nc1ccc(NCc2ccc(F)cc2)nc1N	39.8 µM (active) and inactive
COc1ccccc1OCCNCC(O)COc1cccc2[nH]c3ccccc3c12 (stereo not given)	inactive
O=C(Nc1ccc([N+](=O)[O-])cc1Cl)c1cc(Cl)ccc1O	inactive
C[C@](N)(Cc1ccc(O)c(O)c1)C(=O)O	1.89 µM (active)
CN(C)CCCN1c2ccccc2CCc2ccc(Cl)cc21	inactive
Cn1c(=O)c2[nH]cnc2n(C)c1=O	inactive

SMILES	Potency
CC1COc2c(N3CCN(C)CC3)c(F)cc3c(=O)c(C(=O)O)cn1c23 (stereo not given)	inactive
CC(C)NCC(O)COc1ccc(CCOCC2CC2)cc1 (stereo not given)	inactive
CC(C)Cc1ccc(C(C)C(=O)O)cc1 (stereo not given)	inactive
CCOC(=O)C(C)(C)Oc1ccc(Cl)cc1	inactive
Cc1cn([C@H]2C[C@H](N=[N+]=[N-])[C@@H](CO)O2)c(=O)[nH]c1=O	inactive
Clc1ccccc1C(c1ccccc1)(c1ccccc1)n1ccnc1	inactive
CCN1CCCC1CNC(=O)c1cc(S(=O)(=O)CC)c(N)cc1OC (stereo not given)	inactive
CN1C2CCC1CC(OC(=O)C(CO)c1ccccc1)C2 (stereo not given)	inactive
CC(CCc1ccc(O)cc1)NCCc1ccc(O)c(O)c1 (stereo not given)	inactive
CC(C(=O)O)c1cccc(C(=O)c2ccccc2)c1 (stereo not given)	inactive
Nc1nc2c(ncn2COC(CO)CO)c(=O)[nH]1	inactive
CC12CC3CC(C)(C1)CC(N)(C3)C2	inactive
CN1C(C(=O)Nc2ccccn2)=C(O)c2ccccc2S1(=O)=O	inactive
Nc1c2c(nc3ccccc13)CCCC2	inactive
N[C@@H](Cc1c[nH]c2ccc(O)cc12)C(=O)O	inactive
CCc1cccc2c3c([nH]c12)C(CC)(CC(=O)O)OCC3 (stereo not given)	inactive
NC(CO)C(=O)NNCc1ccc(O)c(O)c1O (stereo not given)	31.6 µM (active)
O=C(C1CCCCC1)N1CC(=O)N2CCc3ccccc3C2C1 (stereo not given)	inactive
CC(C)(Oc1ccc(C2CC2(Cl)Cl)cc1)C(=O)O (stereo not given)	39.8 µM (active) and inactive
O=C1c2c(O)ccc(O)c2C(=O)c2c(NCCNCCO)ccc(NCCNCCO)c21	2.82 µM (active) and 6.7 µM (active)
